The panel holds about 83,000 compounds, 20% with a hit somewhere; the sample as a whole holds those more often.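 Percent growth is the endpoint: 0 to 100 indicates growth inhibition (40 means 60% inhibition), 0 means no net growth, and negative values indicate cell death.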 A number with no mark means an inactive call. Active and inactive are the calls of the source. Rule for the calls: active = growth percent below 10; inactive = the rest.
Assays:
Assay in all cases: NCI-60 one-dose screen, 48 h (100 = growth as untreated, 0 = no growth, -100 = all killed)
Settings in all cases: 10 µM unless noted
HCT-15 colon = system: HCT-15 colon
HT29 colon = system: HT29 colon
SNB-75 CNS = system: SNB-75 CNS
SNB-19 CNS = system: SNB-19 CNS
U251 CNS = system: U251 CNS
PC-3 prostate = system: PC-3 prostate
SK-MEL-5 melanoma = system: SK-MEL-5 melanoma
UACC-62 melanoma = system: UACC-62 melanoma
LOX IMVI melanoma = system: LOX IMVI melanoma
SK-MEL-28 melanoma = system: SK-MEL-28 melanoma
SK-MEL-2 melanoma = system: SK-MEL-2 melanoma
EKVX NSCLC = system: EKVX NSCLC
SN12C renal = system: SN12C renal
UO-31 renal = system: UO-31 renal
TK-10 renal = system: TK-10 renal
ACHN renal = system: ACHN renal
CAKI-1 renal = system: CAKI-1 renal
A498 renal = system: A498 renal
CCRF-CEM leukemia = system: CCRF-CEM leukemia
MOLT-4 leukemia = system: MOLT-4 leukemia

Row | Structure (SMILES) | growth (HCT-15 colon) | growth (HT29 colon) | growth (SNB-75 CNS) | growth (SNB-19 CNS) | growth (U251 CNS) | growth (PC-3 prostate) | growth (SK-MEL-5 melanoma) | growth (UACC-62 melanoma) | growth (LOX IMVI melanoma) | growth (SK-MEL-28 melanoma) | growth (SK-MEL-2 melanoma) | growth (EKVX NSCLC) | growth (SN12C renal) | growth (UO-31 renal) | growth (TK-10 renal) [%] | growth (ACHN renal) | growth (CAKI-1 renal) | growth (A498 renal) | growth (CCRF-CEM leukemia) | growth (MOLT-4 leukemia)
1 | COc1cnc2c(c1)C(=O)c1c-2n(CCCN2CCN(C)CC2)c(=O)c2cc(Cl)ccc12 | 41.8% | -60.6% (active) | 38.7% | 46.3% | 45.4% | 40.5% | 65.4% | -49% (active) | 38.2% | -53.8% (active) | 32.3% | 51.5% | 43% | 40.1% | 48.5 | 18.4% | 45.3% | -4.26% (active) | -14.6% (active) | -36.6% (active)
2 | COc1ccc2c(c1)OC1=C(C(=O)OC1)C2c1cc(OC)c2c(c1)OCCO2 (stereo not given) | 12.8% | 5.47% (active) | 30% | 38.8% | 20.5% | 25.6% | -17.7% (active) | 36.3% | 21.3% | 45.4% | 41.3% | 55.5% | 27.5% | 46.2% | 76.2 | 27.8% | 48.1% | -1.6% (active) | 15% | 20.8%
3 | CC(C)(C)c1nn(-c2ccccc2)c2c1C(=O)CSC(c1ccc3c(c1)OCO3)N2 (stereo not given) | 89.9% | 100% | 98.4% | 101% | 107% | 84.4% | 110% | 85.3% | 87% | 109% | 101% | 80.2% | 91.3% | 74.8% | 103 | 107% | 81.4% | 113% | 98.1% | 86%
4 | CCN1C(=O)N(CC)C2C1NC(=O)N2/N=C/C=C/c1ccccc1 (stereo not given) | 26.9% | 14.6% | 30.8% | 47.3% | 38.8% | 34.6% | 18% | 20.6% | 32.9% | 53.2% | 34.3% | 53.8% | 61.3% | 57.6% | 69.3 | 48.1% | 47.2% | 25.2% | 19.1% | 43.7%
5 | COc1ccccc1CNCCCN1C(=O)c2ccc3c4c(ccc(c24)C1=O)C(=O)N(CCCNCCCN)C3=O | 8.83% (active) | -31.5% (active) | 46% | 11.9% | -72.5% (active) | 18.7% | -97.8% (active) | -50% (active) | -7.09% (active) | 22.7% | -47.3% (active) | 34.7% | -56.8% (active) | 23.3% | 33.3 | 9.16% (active) | 31.9% | 14.9% | 7.88% (active) | -24.5% (active)
6 | C=CCOc1ccc2c(C)cc(=O)oc2c1 | 101% | 94.9% | 111% | 122% | 89% | 93% | 108% | 105% | 105% | 113% | 129% | 106% | 115% | 115% | 91.9 | 108% | 97.9% | 71% | 96.2% | 107%
7 | CN(C)c1nc(-c2ccco2)n2nc(-c3ccc(Cl)cc3)cc2n1 | 92.7% | 58.6% | 20.9% | 77.9% | 59.5% | 64.7% | 81.2% | 87% | 50.5% | 94.8% | 99.2% | 84.2% | 86.6% | 20.7% | 23.1 | 28.5% | 74.1% | 75.8% | 86.7% | 86.8%
8 | COc1cc(C)c(Cl)cc1C1=NN(c2ccc(S(N)(=O)=O)cc2)C(/C=C/c2ccccc2)C1 (stereo not given) | 35.1% | 23.2% | 65.2% | 38.6% | 18.3% | 7.54% (active) | 64.9% | 39.8% | 51.6% | 88.1% | 74.6% | 49.3% | 20.6% | 44.9% | 46 | 15% | 59.5% | 64.4% | 54.5% | 49.9%
9 | CC(C)CCC(=O)[C@@H](C)[C@H]1[C@@H](OC2OCC(O)C(O)C2NS(C)(=O)=O)C[C@H]2[C@@H]3CC=C4C[C@@H](O)CC[C@]4(C)[C@H]3CC[C@]12C (stereo not given in full) | 14% | 19.6% | 22.2% | 32.1% | 5.29% (active) | 4.46% (active) | 7.33% (active) | -22% (active) | 21.9% | -36.1% (active) | -36.9% (active) | 27.7% | 75.2% | -16.1% (active) | 26.1 | 42.1% | 24.1% | -58.4% (active) | -8.84% (active) | -0.0897% (active)
10 | NS(=O)(=O)c1ccc(CCn2c(SCC(=O)N/N=C/c3cccnc3)nc3ccccc3c2=O)cc1 | 83% | 109% | 90.8% | 100% | 87.7% | 83.8% | 79.5% | 84.5% | 85% | 101% | 92% | 96% | 110% | 83.6% | 109 | 102% | 95.6% | 85.5% | 60.3% | 68.8%
11 | O=c1c2cc(Cl)ccc2oc2ccc(OCCCCCN3CCCCCC3)cc12 | 30% | 5.64% (active) | 92.3% | 91.5% | 69.2% | 83.2% | 62.9% | 85.4% | 73.2% | 107% | 96.5% | 89.6% | 80.9% | 78.6% | 89.2 | 110% | 94.6% | 68.9% | 60.5% | 48.5%
12 | COc1ccc(/C(C)=N/NC(=O)c2ccc(S(C)(=O)=O)cc2)cc1OC | 97.9% | 117% | 85.9% | 105% | 104% | 99.3% | 106% | 102% | 106% | 105% | 101% | 96.3% | 100% | 91.9% | 102 | 108% | 91.6% | 94.1% | 115% | 71.1%
13 | CCCCCCCCCCCCCCCCCC(=O)OCCCCCCCCCCCCC | 108% | 103% | 104% | 113% | 108% | 102% | 114% | 113% | 103% | 125% | 112% | 106% | 111% | 95% | 122 | 104% | 103% | 105% | 73% | 113%
14 | COc1ccccc1CNCCCN1C(=O)c2ccc3c4c(ccc(c24)C1=O)C(=O)N(CCCOCCCCOCCCN)C3=O | -52.7% (active) | -55% (active) | -5.57% (active) | -11.1% (active) | -48.6% (active) | 3.91% (active) | -98.7% (active) | -79.8% (active) | -34.3% (active) | -4.3% (active) | -42.7% (active) | -83.3% (active) | -87.5% (active) | -21.1% (active) | 28.6 | -62.2% (active) | -4.24% (active) | -16.1% (active) | 2.11% (active) | -9.44% (active)

Source: PubChem BioAssay (NCI)
